Test results published in PubChem BioAssay.

Tests used:
[1] = system: Human papillomavirus type 1a protein E7 (residues 44-93); test: small molecules binding HPV E7 44-93 – biochemical, small-molecule microarray, residues 44-93, 635 nm fluorescence, primary screen (AID 1108); settings: fluorescence 635 nm, higher = more signal;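 note: E7 fragment applied at 1 µg/mL in TBST for 1 h at 4 C; score combines spot fluorescence with its signal to noise ratio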
[2] = hepatitis C replication reporter changes, two-sided – Huh7 cells, luciferase reporter, HCV replication inhibitor project, primary screen (AID 1109); settings: Huh7 HCV replicon luciferase reporter, 48 h; higher = more signal;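 note: huh7 hepatoma cells harbouring a luciferase neomycin HCV replicon reporter; luciferase luminescence as measure of HCV replicon replication; test concentration not given here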
[3] = target: Left-right determination factor 2 (Homo sapiens) (UniProt O00292); test: small molecules binding LEFTY2 protein – biochemical, small-molecule microarray, 635 nm fluorescence scan, primary screen (AID 1110); settings: higher = more signal
[4] = target: Calmodulin-1 (Homo sapiens) (UniProt P0DP23); test: small molecules binding calmodulin-1 with EGTA – biochemical, small-molecule microarray, Cy5-labelled CALM1, profiling panel (AID 1111); settings: Cy5-CALM1 binding fluorescence, higher = more signal;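 note: labelled calmodulin applied in Tris saline Tween buffer holding calcium plus EGTA and DTT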
[5] = target: Calmodulin-1 (Homo sapiens) (UniProt P0DP23); test: small molecules binding Ca-loaded calmodulin-1 – biochemical, small-molecule microarray, Cy5-labelled CALM1, plus calcium, artefact control for SMM control-protein annotation, profiling panel (AID 1112); settings: Cy5-CALM1 binding fluorescence, higher = more signal;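 note: score merges spot fluorescence with signal to noise from triplicate slides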
[6] = probe aWnt5a binding to arrayed compounds – biochemical, biotinylated probe, 635/667 nm fluorescence, primary screen (AID 1113); settings: small-molecule microarray, higher = more signal;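 note: score merges 667 nm fluorescence intensity with signal-to-noise per printed feature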
[7] = probe aShh binding to arrayed compounds – biochemical, biotinylated probe, 635/667 nm fluorescence, primary screen (AID 1114); settings: small-molecule microarray, higher = more signal;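 note: probe is biotin-labelled aShh protein from a stem cell growth factor screen; measures binding of labelled protein to compounds printed on the slide; score merges feature fluorescence at 667 nm with signal-to-noise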
[8] = probe aNog binding to arrayed compounds – biochemical, biotinylated probe, 635/667 nm fluorescence, primary screen (AID 1115); settings: small-molecule microarray, higher = more signal;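 note: probe is biotinylated aNog protein used at 0.15 µg/mL for 1 h at 4 C; z-score combines 667 nm fluorescence of each spot with its signal to noise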
[9] = target: Torsin-1A-interacting protein 1 (Homo sapiens) (UniProt Q5JTV8); test: compound microarray binding of lysate hLAP1 – cell lysate, small-molecule microarray, COS7 lysate, 635/667 nm fluorescence, primary screen (AID 1116); settings: 635 nm fluorescence, higher = more signal
[10] = target: Alpha-bungarotoxin (Bungarus multicinctus) (UniProt P60615); test: compounds binding labelled alpha-BTX control protein – biochemical, small-molecule microarray, Alexa647 label, 635/667 nm fluorescence, artefact control for SMM control protein annotation, profiling panel (AID 1117); settings: alpha-BTX-A647 binding fluorescence, higher = more signal
Alpha-bungarotoxin (Bungarus multicinctus), sequence (P60615 whole entry, looked up): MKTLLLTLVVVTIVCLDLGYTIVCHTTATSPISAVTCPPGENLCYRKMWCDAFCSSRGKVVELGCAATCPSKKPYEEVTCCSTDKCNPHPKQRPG

Torsin-1A-interacting protein 1 (Homo sapiens), sequence (Q5JTV8 whole entry, looked up): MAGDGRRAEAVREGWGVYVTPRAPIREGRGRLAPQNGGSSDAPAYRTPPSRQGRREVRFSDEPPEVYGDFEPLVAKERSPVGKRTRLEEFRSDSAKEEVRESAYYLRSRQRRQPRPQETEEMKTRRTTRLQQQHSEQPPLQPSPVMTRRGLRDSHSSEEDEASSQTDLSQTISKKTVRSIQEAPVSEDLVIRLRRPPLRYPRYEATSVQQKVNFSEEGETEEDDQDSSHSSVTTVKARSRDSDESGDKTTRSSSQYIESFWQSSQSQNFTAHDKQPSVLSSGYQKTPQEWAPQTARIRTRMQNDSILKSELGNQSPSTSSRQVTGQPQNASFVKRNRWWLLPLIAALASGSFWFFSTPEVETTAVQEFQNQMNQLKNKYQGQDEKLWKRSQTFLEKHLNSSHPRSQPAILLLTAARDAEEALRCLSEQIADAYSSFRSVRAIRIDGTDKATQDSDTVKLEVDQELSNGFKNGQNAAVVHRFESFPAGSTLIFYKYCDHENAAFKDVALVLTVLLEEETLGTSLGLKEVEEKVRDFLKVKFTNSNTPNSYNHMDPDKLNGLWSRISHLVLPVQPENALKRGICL
Left-right determination factor 2 (Homo sapiens), sequence (O00292 whole entry, looked up): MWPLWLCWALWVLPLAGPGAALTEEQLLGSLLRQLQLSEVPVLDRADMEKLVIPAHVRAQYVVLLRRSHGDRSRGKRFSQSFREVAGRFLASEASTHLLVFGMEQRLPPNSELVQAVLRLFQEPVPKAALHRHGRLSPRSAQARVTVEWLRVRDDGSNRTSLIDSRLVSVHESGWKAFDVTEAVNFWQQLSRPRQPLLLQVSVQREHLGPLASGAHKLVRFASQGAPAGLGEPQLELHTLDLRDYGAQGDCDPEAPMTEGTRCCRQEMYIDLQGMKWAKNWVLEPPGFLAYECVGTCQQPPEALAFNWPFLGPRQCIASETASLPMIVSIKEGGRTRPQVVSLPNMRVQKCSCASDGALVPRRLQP

| SMILES | composite z-score [1] | z-score [2] | composite z-score [3] | composite z-score [4] | composite z-score [5] | composite z-score [6] | composite z-score [7] | composite z-score [8] | composite z-score [9] | composite z-score [10] |
| --- | --- | --- | --- | --- | --- | --- | --- | --- | --- | --- |
| COCC(=C=CC[C@H](O)c1ccc(OCCO)cc1)C[C@H](O)c1cc(Cl)cc(Cl)c1O | 1.35 | -3.96 | 0.628 | -0.281 | -0.814 | -0.0108 | 0.678 | 0.277 | 0.163 | 0.155 |
| COc1ccc(C(O)C2C=CC3C(=O)NC(=O)C3N2Nc2ccccn2)cc1OCc1ccccc1 (stereo not given) | -0.156 | -0.129 | -0.0932 | 0.916 | 0.0805 | -0.15 | -0.0886 | 0.185 | 0.474 | 0.251 |
| COCCOC(=O)N1C(=O)[C@@]2(c3cc(C#Cc4ccc(OC)cc4)ccc31)[C@H](C(=O)N1CCN(c3ncccn3)CC1)[C@H]1C(=O)O[C@H](c3ccccc3)[C@H](c3ccccc3)N1[C@@H]2c1ccc(O)cc1 | 0.519 | -1.39 | 0.0473 | 0.958 | 0.217 | -0.207 | -0.138 | -0.366 | 0.135 | 0.107 |
| CC(C)(C)N1CC=CC23O[C@@H]4C=CCOC(=O)[C@@H]4[C@H]2C(=O)N(CCCCCO)[C@@H]3C1=O (stereo not given in full) | -1.2 | -0.394 | -0.788 | -0.821 | -0.0669 | -0.169 | -0.221 | 1.03 | 2.1 | -1.45 |
| COc1ccc(C#Cc2ccc3c(c2)[C@]2(C(=O)N3)[C@H](c3ccc(O)cc3)N3[C@H](c4ccccc4)[C@H](c4ccccc4)OC(=O)[C@H]3[C@@H]2C(=O)NC[C@H](O)c2ccccc2)cc1 | 1.33 | -1.63 | 0.0197 | 0.199 | 0.689 | 0.164 | -0.138 | 0.305 | 0.818 | 1.26 |
| CCOC(=O)C1=CCC(c2ccc([N+](=O)[O-])cc2)N(S(=O)(=O)c2ccc(C)cc2)C1 (stereo not given) | 1.08 | -2.35 | -0.087 | 0.279 | 0.548 | -0.0644 | 0.138 | 0.61 | 0.304 | 0.159 |
| [N-]=[N+]=NCc1ccccc1C[C@]1(C(=O)NCC(O)CO)N=C(c2ccc(OCCCO)cc2)O[C@H]1c1ccccc1N=[N+]=[N-] (stereo not given in full) | 1.38 | -1.47 | -1.22 | 1.03 | 1.04 | 0.0633 | 0.14 | 1.18 | 1.4 | 1.75 |
| O=C1O[C@H](c2ccccc2)[C@H](c2ccccc2)N2[C@H]1[C@@H](C(=O)O)[C@]1(C(=O)Nc3ccc(C#CC4=CCCCC4)cc31)[C@H]2c1ccc(OCCO)cc1 | 1.22 | -1.69 | 0.659 | 0.447 | 0.166 | 0.055 | -0.304 | 1.17 | 1.09 | 2.81 |
| COC(=O)[C@@]1(Cc2ccccc2)[C@H]2c3cc(C(=O)N(C)C)n(Cc4c(-c5ccccc5)noc4C)c3C[C@H]2CN1C(=O)c1ccccc1 | 1.15 | -0.535 | -0.51 | 1.16 | 0.954 | 0.204 | 0.545 | 1.85 | 1.68 | 1.56 |
| O=C1OCCC=C[C@H]2OC34C=CCN(Cc5ccccc5)C(=O)[C@H]3N(CCCCCCO)C(=O)[C@@H]4C12 (stereo not given in full) | 1.04 | -0.422 | -1.06 | -0.214 | 0.232 | -0.343 | -0.233 | -0.402 | 0.366 | -0.63 |
| Cc1cc(C)c(C(O)C2C=CC3C(=O)N(C)C(=O)C3N2Nc2ccccc2)c(C)c1 (stereo not given) | -0.7 | 0.228 | 0.627 | 1.16 | -0.0299 | 0.881 | 0.365 | 1.45 | 1.23 | 0.821 |
| O=C1C2C=CC(C(O)c3ccc(B(O)O)cc3)N(Nc3ccccc3)C2C(=O)N1c1ccccc1 (stereo not given) | 0.0036 | -1.49 | -0.158 | 0.883 | 0.665 | -0.0944 | 0.151 | 0.162 | 0.949 | 0.402 |
| [N-]=[N+]=NCc1ccccc1C[C@@]1(C(=O)N2CCOCC2)N=C(c2ccc(OCCCO)cc2)O[C@@H]1c1ccccc1CN=[N+]=[N-] | -0.422 | -2.43 | -0.269 | 2.2 | 1.06 | 0.324 | 0.167 | -0.434 | 1.27 | 2.21 |
| COc1c(C)cc(-c2cc3c(c(-c4ccc(Oc5ccccc5)cc4)n2)[Si](C(C)C)(C(C)C)OC3)cc1C | -0.0076 | -0.382 | -0.0065 | 0.354 | 0.777 | -0.0721 | -0.138 | -0.111 | -0.0839 | 0.327 |
| CCCC[C@H]1OB(O)C[C@H]2C1=C(C)C[C@H]1C(=O)N(Cc3ccccc3)C(=O)[C@H]12 | 0.152 | 0.885 | 0.369 | 0.229 | -0.326 | 0.0017 | -0.0396 | -0.351 | -0.254 | -0.277 |
| CC(C)CNC(=O)[C@@H]1c2ccccc2C(=O)N(Cc2cc(C(F)(F)F)cc(C(F)(F)F)c2)[C@H]1c1ccc(CO)cc1 | -0.337 | -0.195 | -0.488 | -0.128 | 0.401 | 0.0437 | -0.155 | -0.247 | -0.0708 | -0.141 |
| COC(=O)[C@@]1(Cc2ccc(OC)cc2)[C@H]2c3cc(C(=O)N4CCCC4)n(Cc4cc(F)cc5c4OCOC5)c3C[C@H]2CN1C(=O)c1ccccc1 | 0.756 | -3.58 | -0.474 | 1.37 | 0.365 | 0.223 | 0.108 | 0.0549 | 0.831 | 0.408 |
| CCCCCN1CC=CC23O[C@@H]4/C=C\CCC(C)OC(=O)C4[C@H]2C(=O)N(CCCCCO)[C@@H]3C1=O (stereo not given in full) | -1.38 | 0.0822 | -0.594 | -0.476 | -0.561 | -0.298 | -0.147 | -0.24 | -0.912 | -0.937 |
| C=C[C@@H](COC(C)=O)N(Cc1ccc([N+](=O)[O-])cc1)S(=O)(=O)c1ccc(Br)cc1 | -0.541 | -0.365 | 0.59 | 0.989 | 0.729 | -0.0597 | -0.0709 | 0.392 | 0.546 | 1.78 |
| [N-]=[N+]=NCc1ccccc1C[C@]1(C(=O)O)N=C(c2ccc(OCCCO)cc2)O[C@H]1c1ccccc1CN=[N+]=[N-] | 1.43 | -1.21 | -0.524 | 1.74 | 0.411 | -0.0792 | -0.0146 | 1.16 | 0.978 | 1.68 |
| O=C1N(CCS(=O)(=O)c2ccccc2)c2ccccc2C[C@@]12COC(c1ccc(OCCCO)cc1)=N2 | 1.09 | -1.49 | 0.428 | 0.417 | 0.445 | 0.152 | 0.0124 | 0.69 | 0.99 | -0.103 |
| CCOC(=O)C[C@H]1[C@H](OC(=O)c2ccc(-c3ccccc3)cc2)[C@@H](NC(=O)Cc2ccc(OC)cc2)c2cc(OCCCO)ccc2N1C(=O)c1ccc2ccccc2n1 | 1.13 | -1.92 | 0.0394 | 0.882 | -0.0431 | 0.0068 | -0.282 | -0.201 | -0.0103 | 0.0263 |
| Cc1ccc(S[C@]2(C(=O)NCc3ccccc3)CC(=O)N(Cc3ccccc3)[C@@H]2c2ccc(CO)cc2)cc1 | 1.42 | -2.1 | -0.934 | -0.344 | -0.195 | -0.0395 | -0.0977 | -0.364 | 1.2 | -0.593 |
| O=C(O)[C@H]1C[C@H]2C(=O)NCC(=O)N2[C@H]1c1ccc(O)cc1 | -0.008 | 1.81 | 0.205 | -0.559 | -0.0282 | -0.147 | -0.214 | -0.312 | 0.519 | 2.03 |
| C#CCN(C(/C=C/c1ccccc1)CO)C(C(=O)O)c1ccccc1 (stereo not given) | -0.943 | -0.206 | 0.111 | -0.238 | -0.707 | -0.0981 | -0.2 | -0.242 | -0.58 | 0.127 |
| CCCCCCCCCCC(O)C1C=CC2C(=O)N(Cc3ccccc3)C(=O)C2N1n1cnnc1 (stereo not given) | 1.37 | -1.2 | -0.62 | 1.55 | 0.727 | 0.147 | 0.251 | 0.62 | 0.36 | 1.02 |
| C=C[C@@H](COC(C)=O)N(Cc1ccccc1[N+](=O)[O-])S(=O)(=O)c1ccc(Br)cc1 | 1.08 | -1.86 | 1.02 | 0.198 | -0.0348 | -0.0185 | -0.0192 | -0.56 | 0.954 | 0.864 |
